Source: PubChem BioAssay
GSTO1 inh – inhibitors of recombinant GSTO1, primary screen, counter-screen for RBBP9 inhibitor project, biochemical, fluorescence polarization; activity-based probe fluorescence polarization; inhibition, % at 5.96 µM; 1.1% of 300,000 active; AID 1974, 2009;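 active = inhibition above the campaign mean inhibition plus 3 SD, cut at about 35% in these data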;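 also: 0% = GSTO1-1 with DMSO and 100% = wells lacking GSTO1-1 enzyme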
Target sequence (P78417 whole entry, looked up): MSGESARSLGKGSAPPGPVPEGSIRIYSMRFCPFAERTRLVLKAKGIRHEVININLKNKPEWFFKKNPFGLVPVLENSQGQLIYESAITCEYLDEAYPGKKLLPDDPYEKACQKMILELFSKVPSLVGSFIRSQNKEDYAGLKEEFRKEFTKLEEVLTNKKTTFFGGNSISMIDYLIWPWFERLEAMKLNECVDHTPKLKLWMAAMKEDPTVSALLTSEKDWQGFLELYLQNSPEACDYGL
PAD4 FP inh – human PAD4 inhibitors, primary screen, biochemical, fluorescence polarization, 1536-well format; Protein-arginine deiminase type-4 (Homo sapiens), Q9UM07; recombinant PAD4, RCA probe fluorescence polarization; inhibition, % at 6.36 µM; 0.41% of 330,000 active;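 active = percent inhibition above a cutoff equal to the mean of all tested compounds plus 3 SD, cut at about 15% in these data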;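 also: 0% = PAD4 with RCA probe and DMSO and 100% = probe without PAD4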
Fam108B inh – mouse Fam108B serine hydrolase inhibitors, primary screen, counter-screen for RBBP9 inhibitor project, biochemical, fluorescence polarization; recombinant Fam108B, FP-Rh probe fluorescence polarization; inhibition, % at 9.51 µM; 0.33% of 300,000 active;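 active = inhibition above the screen mean inhibition plus 3 SD, computed separately per campaign, cut at about 18% in these data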;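 also: inhibitors lower polarization as less probe binds the enzyme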
LYPLA1 counter – LYPLA1 inhibitors, primary screen, counter-screen for PME1 inhibitor project, biochemical, fluorescence polarization, FP-Rh probe ABPP. recombinant LYPLA1. AID 2174, 2009. Acyl-protein thioesterase 1 (Homo sapiens), O75608. inhibition, % at 5.9 µM. 0.16% of 320,000 active;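 active = inhibition above the mean of all tested compounds plus 3 SD, set per campaign, cut at about 14% in these data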;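 also: inhibitors block serine hydrolase probe labeling of LYPLA1 so polarization falls; 0% = enzyme with DMSO and 100% = wells lacking LYPLA1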
PME-1 inh – PME-1 inhibitors via competitive probe labeling, primary screen, biochemical, fluorescence polarization, FP-Rh probe, HTS; recombinant PME-1; 0.53% of 320,000 active; inhibition, % at 5.9 µM; AID 2130, 2009;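 active = inhibition above the campaign mean of all compounds plus 3 SD, cut at about 26% in these data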;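 also: competitive labeling of PME-1 active site by serine hydrolase directed probe; 0% = PME-1 with DMSO and 100% = wells lacking PME-1 enzyme; inhibitors block probe labeling so polarization falls and inhibition rises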
LYPLA2 counter – LYPLA2 inhibitors, primary screen, counter-screen for PME1 inhibitor project, biochemical, fluorescence polarization, FP-Rh probe ABPP; Acyl-protein thioesterase 2 (Homo sapiens), O95372; AID 2177, 2009; inhibition, % at 5.9 µM; 0.38% of 320,000 active; recombinant LYPLA2;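 active = inhibition above the screen-wide mean plus 3 SD, limit set per campaign, cut at about 26% in these data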;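 also: 0% = LYPLA2 with DMSO and 100% = wells lacking LYPLA2 enzyme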
Target sequence (O95372 whole entry, looked up): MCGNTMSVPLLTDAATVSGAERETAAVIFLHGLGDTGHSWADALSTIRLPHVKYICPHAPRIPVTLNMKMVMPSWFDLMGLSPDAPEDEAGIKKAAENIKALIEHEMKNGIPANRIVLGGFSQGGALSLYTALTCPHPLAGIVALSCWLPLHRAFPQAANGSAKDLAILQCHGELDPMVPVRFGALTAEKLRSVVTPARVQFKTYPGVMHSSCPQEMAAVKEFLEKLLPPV
LYPLA2 conf – LYPLA2 inhibitors, retest, confirmation, counter-screen for PME1 inhibitor project, biochemical, fluorescence polarization, FP-Rh probe ABPP | AID 2232, 2010 | shares compounds with LYPLA2 counter | recombinant LYPLA2 | inhibition, % at 5.9 µM | 72% of 1,100 active;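 active = mean inhibition across replicates above the hit cutoff set in the primary screen, cut at about 26% in these data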;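 also: blocked labeling of the enzyme by serine hydrolase FP-Rh probe lowers polarization; 0% = enzyme with DMSO and 100% = wells lacking LYPLA2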
LYPLA2 gel ABPP – LYPLA2 inhibitors in proteome, late-stage follow-up, gel-based competitive ABPP, fluorescence, assay provider | shares compounds with LYPLA2 counter | inhibition, % at 20 µM | 30% of 150 active | rhLYPLA2 in mouse brain proteome, gel ABPP FP-Rh | AID 652029, 2013;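 active = inhibition of LYPLA2 enzyme probe labeling above about 50%, limit read from the data; inactive = inhibition below that limit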;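 also: loss of FP-Rh probe labeling of the LYPLA2 gel band measured as band density; 0% = DMSO only control band and 100% = blank gel background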
* marks the source's active call; other numbers are inactive results; x = not tested or not shown. The list is not random: actives were taken first. Their share in the collection is about 1.7%.

SMILES	GSTO1 inh	PAD4 FP inh	Fam108B inh	LYPLA1 counter	PME-1 inh	LYPLA2 counter	LYPLA2 conf	others
O=C(NCCN1CCN(c2cccc(Cl)c2)CC1)Nc1ccccc1	9	-1	1	4	7	12	x
COc1cccc(OCC(O)CN2CCC(CN3C(=O)c4cccc5cccc(c45)C3=O)CC2)c1 (centres undefined)	1	-2	-1	9	-3	39*	51*	LYPLA2 gel ABPP=12
CN=C1SC(CC(=O)Nc2ccc(F)cc2F)C(=O)N1/N=C(\C)c1cccc(OCC(=O)O)c1 (centres undefined)	7	3	2	-1	5	26*	25
CC(C)CCN1CC(=O)N2Cc3[nH]c4ccccc4c3C[C@H]2C1=O	4	2	0	2	1	60*	56*	LYPLA2 gel ABPP=14
COC(=O)N/N=C/c1ccccc1OCCOc1ccc(OC)cc1	-3	-2	-1	1	-6	35*	42*
COc1ccc(C(=O)Nc2nc(-c3cccs3)cs2)cc1	-2	-4	-4	-11	-20	-5	x
Fc1ccc(-n2cc(-c3ccccc3)c3c(N4CCOCC4)ncnc32)cc1	10	-7	-5	1	-6	2	x
O=C(NCc1cccc(Cl)c1)c1cc(COc2ccc3ncccc3c2)on1	-27	-4	-4	0	-1	39*	36*
O=C(C1CC(=O)N(c2ccc3c(c2)OCCO3)C1)N1CCN(c2ccccc2O)CC1 (centres undefined)	1	1	2	3	0	11	x
Cc1cc(N2CCN(c3ccc([N+](=O)[O-])c4cccnc34)CC2)c2ccccc2n1	5	0	-5	6	3	-1	x
CCN1C(=O)CC(C(=O)Nc2ccc(F)cc2)SC1=Nc1ccc2c(c1)OCO2 (centres undefined)	0	3	4	2	4	36*	3
CCCC(=O)Nc1ccc(C(=O)COC(=O)C2CC2C)cc1 (centres undefined)	x	-3	x	0	-3	29*	28*
CCCOc1ccc(-c2c(=O)n(OCC(=O)OCC)c3ccccc3[n+]2[O-])cc1	1	0	3	1	-6	27*	72*
CC(=O)N1c2ccc(S(=O)(=O)N3CCC(C(=O)N4CCN(c5ccc(Cl)cc5)CC4)CC3)cc2CC1C (centres undefined)	3	0	0	10	-2	92*	92*	LYPLA2 gel ABPP=75*
O=C1c2ccccc2C(=O)c2c1cccc2-n1nnc2ccccc21	-3	-1	-1	3	1	5	x
O=C(CN1C(=O)S/C(=C\c2ccccc2F)C1=O)Nc1ccccc1O	-5	4	0	-4	5	12	x
O=C(CSc1n[nH]c(-c2ccccc2)n1)c1ccc(O)c(O)c1	31	-4	2	-2	-4	6	x
CC(=O)OCn1ncc(N2CCOCC2)c(Br)c1=O	3	2	-6	-2	0	5	x
COc1ccc(-n2c(C)nc(N)c2C(=O)c2ccccc2)cc1	5	-4	0	-1	-4	4	x
COc1ccc(N2CCN(C(=O)C3CCN(S(=O)(=O)c4ccccc4)CC3)CC2)cc1	5	-2	2	-2	19	38*	44*
COCc1c(C(=O)OC/C(O)=C(\C#N)c2nc3ccccc3[nH]2)oc2ccccc12	-2	-7	5	-4	-9	-9	x
CC(=O)Nc1ccc(S(=O)(=O)NC2CCSc3ccccc32)cc1 (centres undefined)	0	4	1	3	17	32*	2
CCCNC(=O)c1ccc2c(=O)c(O)c(-c3ccc(F)cc3)[nH]c2c1	9	-3	4	-5	16	-3	x
